14 compounds from PubChem BioAssay (NCATS) can be followed below.

This assay in a line: qHTS drug screen for cell cycle checkpoint inhibitors in PARPi-resistant BRCA-mutant ovarian cancer cell lines. (AID 1963452). The settings on record: PEO1/OlaR viability, CellTiter-Glo luminescence, 96 h, stronger effect = lower value. The source says:
Women's Malignancies Branch, Center for Cancer Research (CCR),
National Cancer Institute (NCI), National Institutes of Health (NIH), Bethesda, MD
Poly (ADP-ribose) polymerase inhibitors (PARPis) have changed the treatment paradigm in breast cancer gene (BRCA) - mutant high-grade serous ovarian carcinoma (HGSC). However, most patients eventually develop resistance to PARPis, highlighting an unmet need for improved therapeutic strategies. Using high-throughput drug screens, we identified ataxia telangiectasia and rad3-related protein/checkpoint kinase 1 (CHK1) pathway inhibitors as cytotoxic and further validated the activity of the CHK1 inhibitor (CHK1i) prexasertib in PARPi-sensitive and -resistant BRCA-mutant HGSC cells and xenograft mouse models. CHK1i monotherapy induced DNA damage, apoptosis, and tumor size reduction. We then conducted a phase 2 study (NCT02203513) of prexasertib in patients with BRCA-mutant HGSC. The treatment was well tolerated but yielded an objective response rate of 6% (1 of 17; one partial response) in patients with previous PARPi treatment. […] BRCA reversion mutation in previously PARPi-treated BRCA-mutant patients was not associated with resistance to CHK1i.
Among others, 1082 oncology drugs, both approved and investigational, were prioritized based on their status in clinical trial development. […] Drugs with average Z-AUC values less than -1.0 in all three cell lines were classified as "hits" resulting in 151 oncology drug hits. The screen also confirmed cross-resistance between olaparib and other PARPis (rucaparib, niraparib, and talazoparib) in PARPi-resistant PEO1/OlaR and PEO4.
[1] G. L. Lin, K. M. Wilson, M. Ceribelli, B. Z. Stanton, P. J. Woo, S. Kreimer, E. Y. Qin, X. Zhang, J. Lennon, S. Nagaraja, P. J. Morris, M. Quezada, S. M. Gillespie, D. Y. Duveau, A. M. Michalowski, P. Shinn, R. Guha, M. Ferrer, C. Klumpp-Thomas, S. Michael, C. McKnight, P. Minhas, Z. Itkin, E. H. Raabe, L. Chen, R. Ghanem, A. C. Geraghty, L. Ni, K. I. Andreasson, N. A. Vitanza, K. E.Warren, C. J. Thomas, M. Monje, Therapeutic strategies for diffuse midline glioma from high-throughput combination drug screening. Sci. Transl. Med. 11, (2019).
[2] T. M. Yamamoto, A. McMellen, Z. L. Watson, J. Aguilera, R. Ferguson, E. Nurmemmedov, T. Thakar, G. L. Moldovan, H. Kim, D. M. Cittelly, A. M. Joglar, E. P. Brennecke, H. Wilson, K. Behbakht, M. J. Sikora, B. G. Bitler, Activation of Wnt signaling promotes olaparib resistant ovarian cancer. Mol. Carcinog. 58, 1770 - 1782 (2019).
PROTOCOL TABLE (as described by Inglese J, Shamu CE and Guy RK. 2007)
SEQUENCE No. (e.g., 1, 2, 3, etc.); […] (e.g., Cells, Incubation, Reagent, etc.); VALUE; DESCRIPTION.
1; Compounds; 20nL; 1536-well white tissue culture-treated plates.
2; Cells; 5 uL; PEO1, PEO4, and PEO1/OlaR cells at 600 cells per well.
3; Incubation; 96 hr; 37C, 95% humidity, 5% CO2.
4; Reagent; 3 uL; CellTiter-Glo (Promega).
5; Incubation; 15 min; room temperature.
6; Detection; Luminescence, PHERAstar (BMG Labtech) plate reader.
NOTES (numbers refer to Sequence numbers above)
1. MIPE 5.0 compounds were acoustically dispensed by Echo Acoustic Liquid Handler (Beckman Coulter Life Sciences). Each compound was plated at an 11-point concentration range with 1:3 dilution. Bortezomib, a proteasome inhibitor (final concentration, 20 uM), was used as a positive.
2. PEO1, PEO4, and PEO1/OlaR were trypsinized and dispensed in 5 uLof growth medium using a Multidrop Combi dispenser at a density of 600 cells per well to allow compounds to be present during the exponential growth phase.
3. Plates were incubated for 96 hours at standard incubator conditions and covered by a stainless steel gasketed lid to prevent evaporation.
4. Three microliters of CellTiter-Glo (Promega) were added to each well.
5. Plates were incubated at room temperature for 15 min with a stainless-steel lid in place.
6. Luminescence readings were taken using PHERAstar (BMG Labtech). […]
In general terms: In qHTS, concentration-response curves come from the screen itself.

The mark [1] stands for this setting: measured here: PEO1 parental Z-AUC.

The structures appear in SMILES notation. Calls of active or inactive are those of the source. Calls follow the shape of the full dose curve.

`O=S(=O)(NCCNC/C=C/c1ccc(Br)cc1)c1cccc2cnccc12`: the Z-AUC was 0.684 (inactive). Further, the Z-AUC under setting [1] was found to be 1.26. Besides, the Z-AUC (measured here: PEO4 Z-AUC) came to 0.757.

Turning to `CNC(=O)c1c(C)oc2cc(Oc3ncnc4cc(OC)c(OC)cc34)ccc12`, the Z-AUC is -0.474 (inactive). The Z-AUC under setting [1] is -0.16. Besides, for the setting “measured here: PEO4 Z-AUC”, the Z-AUC was -0.205.

In the case of `Cc1[nH]c(/C=C2\C(=O)Nc3ccccc32)c(C)c1CCC(=O)O`, the Z-AUC was 0.922 (inactive). For the same compound, under setting [1], the Z-AUC is 0.668. Moreover, for the setting “measured here: PEO4 Z-AUC”, the Z-AUC amounted to 0.162.

On to `CCC(=O)Nc1cccc(Oc2nc(Nc3ccc(N4CCN(C)CC4)cc3OC)ncc2Cl)c1`, for which the Z-AUC was -0.15 (inactive). The Z-AUC under setting [1] was 0.187. For the same compound, for the setting “measured here: PEO4 Z-AUC”, the Z-AUC worked out at 0.383.

For `O=C(c1ccc(F)c(F)c1Nc1ccc(I)cc1F)N1CC(O)([C@@H]2CCCCN2)C1`, the Z-AUC was -1.02 (inactive). For the same compound, the Z-AUC under setting [1] was -0.911. Also, the Z-AUC (measured here: PEO4 Z-AUC) was -1.32.

For the compound `Nc1ncnc(Nc2ccc(OCc3ccccc3)c(Cl)c2)c1/C=N/OCCN1CCOCC1`, the Z-AUC was -0.0964 (inactive). The Z-AUC under setting [1] was 0.0883. For the same compound, for the setting “measured here: PEO4 Z-AUC”, the Z-AUC is -0.311.

For the compound `COc1ccc(CNC(=O)Nc2ncc([N+](=O)[O-])s2)cc1`, the Z-AUC is -1.06 (inactive). Besides, under setting [1], the Z-AUC was -0.517. Further, the Z-AUC (measured here: PEO4 Z-AUC) is -0.518.

For the compound `N#C[C@@H]1C[C@@H]2C[C@@H]2N1C(=O)[C@@H](N)C12CC3CC(CC(O)(C3)C1)C2`, the Z-AUC is -0.557 (inactive). Besides, under setting [1], the Z-AUC came out at 0.593. Besides, the Z-AUC (measured here: PEO4 Z-AUC) was -0.565.

Turning to `COc1cc(F)ccc1-c1ncnc(Nc2cccc(CS(C)(=N)=O)c2)n1` (configuration not stated), the Z-AUC is -0.906 (inactive). For the same compound, the Z-AUC under setting [1] was -1.2. For the setting “measured here: PEO4 Z-AUC”, the Z-AUC is -0.831.

For `COc1ccc(-c2oc3ncnc(N)c3c2-c2ccc(NC(=O)Nc3cc(C(F)(F)F)ccc3F)cc2)cc1`, the Z-AUC is 0.736 (inactive). For the same compound, the Z-AUC under setting [1] came to 0.865. Besides, the Z-AUC (measured here: PEO4 Z-AUC) came out at 0.712.

In the case of `COCCNCc1ccc(-c2cc3nccc(Oc4ccc(NC(=S)NC(=O)Cc5ccc(F)cc5)cc4F)c3s2)nc1`, the Z-AUC was 0.225 (inactive). Also, under setting [1], the Z-AUC is -0.316. For the same compound, the Z-AUC (measured here: PEO4 Z-AUC) stood at 0.00247.

`CNCCN(C)Cc1cn[nH]c1-c1ccc(OC2CC(OCCC3CCOCC3)C2)cc1` (configuration not stated): the Z-AUC was -0.683 (inactive). In addition, under setting [1], the Z-AUC was -1. In addition, where the note is “measured here: PEO4 Z-AUC”, the Z-AUC is -0.979.

As for `O=C(NOCCO)c1cc(CN2OCCCC2=O)c(F)c(F)c1Nc1ccc(I)cc1F`, the Z-AUC was -1.18 (inactive). Also, under setting [1], the Z-AUC was -0.961. Further, where the note is “measured here: PEO4 Z-AUC”, the Z-AUC was -1.01.

As to `Cn1cc(-c2cnc3ccc4ccc(CS(=O)(=O)NCc5ccccn5)cc4c(=O)c3c2)cn1`, the Z-AUC is -1.05 (inactive). Moreover, under setting [1], the Z-AUC was -0.542. Further, the Z-AUC (measured here: PEO4 Z-AUC) was -0.899.
